# Assay results: PubChem BioAssay (NCATS)
# A number with no mark means an inactive call. Inconclusive results are not listed. The source made the active and inactive calls. Unless noted, the call rests on the fitted dose curve; in most records, active means well fitted curve in the direction sought with a large enough effect; inconclusive means small, poorly fitted or top-dose-only effect, or another doubt; inactive means no such curve, though single readings can be large; an effect the other way counts as inactive or inconclusive.
# Assays:
# [1] = target: Lysosomal acid glucosylceramidase (Homo sapiens) (UniProt P04062); assay: Glucocerebrosidase-p2 (AID 348; in the data active means potency below about 10 µM; further: potency means the concentration at half of the fitted maximal effect); details: purified GBA, blue fluorogenic substrate, 40 min
# Sequence of Lysosomal acid glucosylceramidase (Homo sapiens) (P04062 whole entry, looked up): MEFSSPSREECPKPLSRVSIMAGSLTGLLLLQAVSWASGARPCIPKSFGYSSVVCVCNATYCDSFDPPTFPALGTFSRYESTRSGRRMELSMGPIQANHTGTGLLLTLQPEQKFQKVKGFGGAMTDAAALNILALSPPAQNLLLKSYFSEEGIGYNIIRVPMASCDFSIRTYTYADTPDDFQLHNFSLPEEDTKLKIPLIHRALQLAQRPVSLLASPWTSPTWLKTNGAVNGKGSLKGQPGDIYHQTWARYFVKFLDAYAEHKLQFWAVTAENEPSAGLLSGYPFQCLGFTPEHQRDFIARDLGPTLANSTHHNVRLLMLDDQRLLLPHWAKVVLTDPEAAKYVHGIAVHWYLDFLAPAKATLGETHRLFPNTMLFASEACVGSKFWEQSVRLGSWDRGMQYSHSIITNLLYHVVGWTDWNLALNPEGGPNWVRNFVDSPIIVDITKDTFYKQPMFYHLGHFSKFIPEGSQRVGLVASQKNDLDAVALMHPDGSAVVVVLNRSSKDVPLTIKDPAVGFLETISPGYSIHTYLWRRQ
# Procedure, shortened: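 Compounds titrated from 0.6 nM upwards against 0.2 nM enzyme in pH 5.9 citric acid/KH2PO4, taurocholate, tween-20; blue fluorogenic substrate 80 uM, 40 min room temperature, stopped and read Ex 365/Em 440 for AC50.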
# [2] = AP1 Signaling Pathway (AID 357; active means well fitted curve in either direction with a large enough effect, not every such curve was filed as active;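 further: ME-180 reporter cells stimulated with EGF at its EC50 level; on the % scale 0 is the no-effect control and ±100 the full control effect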); details: ME-180 AP-1-bla reporter, EGF-induced, beta-lactamase ratio, 5 h; at 7.69 µM (top of the series) unless noted
# Procedure, shortened: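 Beta-lactamase reporter under AP-1 response element, ME-180 background. Stimulus: EC50 EGF. Compound exposure 5 h, 37 °C. Detection: CCF4, 2.5 h RT, 460/530 nm. Values: AC50 from titration.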
# [3] = target: Cytochrome P450 1A2 (Homo sapiens) (UniProt P05177); assay: p450-cyp1a2 (AID 410; calls by dose curve; further: potency means the concentration at half of the fitted maximal effect); details: recombinant CYP1A2, luciferin-ME demethylation, luminescence; series mostly up to 57 µM
# Sequence of Cytochrome P450 1A2 (Homo sapiens) (P05177 whole entry, looked up): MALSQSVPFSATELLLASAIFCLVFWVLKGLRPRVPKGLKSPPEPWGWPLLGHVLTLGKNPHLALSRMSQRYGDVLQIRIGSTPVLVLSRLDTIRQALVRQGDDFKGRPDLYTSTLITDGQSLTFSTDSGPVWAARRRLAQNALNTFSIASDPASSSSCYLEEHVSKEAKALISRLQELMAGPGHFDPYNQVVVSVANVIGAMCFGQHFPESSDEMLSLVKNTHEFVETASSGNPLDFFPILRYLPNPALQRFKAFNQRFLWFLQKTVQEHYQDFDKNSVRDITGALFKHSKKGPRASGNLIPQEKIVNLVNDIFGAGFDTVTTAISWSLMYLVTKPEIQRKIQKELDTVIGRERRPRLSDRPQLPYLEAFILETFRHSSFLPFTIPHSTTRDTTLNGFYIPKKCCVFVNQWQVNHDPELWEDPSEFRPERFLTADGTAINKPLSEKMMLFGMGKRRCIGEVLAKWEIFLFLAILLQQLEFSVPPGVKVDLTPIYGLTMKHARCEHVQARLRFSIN
# Procedure, shortened: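 Inhibition was calculated relative to 57 uM furafylline (full inhibition). The reaction used human CYP1A2 at 20nM with Luciferin-ME at its Km, 100uM, driven by an NADPH-regenerating system for 60 min at room temperature.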
# [4] = NFAT Signaling Pathway (AID 444; active means well fitted curve in either direction with a large enough effect, not every such curve was filed as active;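 further: carbachol stimulus at about its EC50 of 1 µM final; on the % scale 0 is the no-effect control and ±100 the full control effect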); details: Jurkat NFAT-bla M1, carbachol, beta-lactamase ratio, 5 h; at 7.69 µM (top of the series) unless noted
# Procedure, shortened: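 Jurkat cells carrying an NFAT-driven β-lactamase reporter and co-transfected muscarinic M1 receptor were treated with compound plus carbachol (1 uM final, an EC50 level) for 5 h at 37 °C. CCF4 loading followed for 1 h at RT; 460/530 nm ratio gave %activity.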
# [5] = Stat Signaling Pathway (AID 446; active means well fitted curve in either direction with a large enough effect, not every such curve was filed as active;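 further: ME-180 cervical cancer cells given 40 pM IL-6 alongside compound; SIE-controlled beta-lactamase reporter measured as 460/530 nm FRET emission ratio; on the % scale 0 is the no-effect control and ±100 the full control effect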); details: ME-180 SIE beta-lactamase reporter, IL-6 stimulated, 5 h; at 7.69 µM (top of the series) unless noted
# Procedure, shortened: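 ME-180 SIE-bla cells; overnight plating; cpd + IL-6 40 pM, 5 h, 37 C; LiveBLAzer 2.5 h RT; 460/530 nm emission ratio. Normalized to 300 pM IL-6 and 125 nM JAK inhibitor controls.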
# [6] = target: Glucocorticoid receptor (Homo sapiens) (UniProt P04150); assay: GR-GFP Redistribution (AID 450;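 active means compounds whose dose series gives a full or clear partial fitted curve of increased nuclear translocation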; further: potency means the concentration at half of the fitted maximal effect); details: U2OS GR-GFP nuclear translocation, laser cytometry, 2 h
# Sequence of Glucocorticoid receptor (Homo sapiens) (P04150 whole entry, looked up, the tested form may be a part): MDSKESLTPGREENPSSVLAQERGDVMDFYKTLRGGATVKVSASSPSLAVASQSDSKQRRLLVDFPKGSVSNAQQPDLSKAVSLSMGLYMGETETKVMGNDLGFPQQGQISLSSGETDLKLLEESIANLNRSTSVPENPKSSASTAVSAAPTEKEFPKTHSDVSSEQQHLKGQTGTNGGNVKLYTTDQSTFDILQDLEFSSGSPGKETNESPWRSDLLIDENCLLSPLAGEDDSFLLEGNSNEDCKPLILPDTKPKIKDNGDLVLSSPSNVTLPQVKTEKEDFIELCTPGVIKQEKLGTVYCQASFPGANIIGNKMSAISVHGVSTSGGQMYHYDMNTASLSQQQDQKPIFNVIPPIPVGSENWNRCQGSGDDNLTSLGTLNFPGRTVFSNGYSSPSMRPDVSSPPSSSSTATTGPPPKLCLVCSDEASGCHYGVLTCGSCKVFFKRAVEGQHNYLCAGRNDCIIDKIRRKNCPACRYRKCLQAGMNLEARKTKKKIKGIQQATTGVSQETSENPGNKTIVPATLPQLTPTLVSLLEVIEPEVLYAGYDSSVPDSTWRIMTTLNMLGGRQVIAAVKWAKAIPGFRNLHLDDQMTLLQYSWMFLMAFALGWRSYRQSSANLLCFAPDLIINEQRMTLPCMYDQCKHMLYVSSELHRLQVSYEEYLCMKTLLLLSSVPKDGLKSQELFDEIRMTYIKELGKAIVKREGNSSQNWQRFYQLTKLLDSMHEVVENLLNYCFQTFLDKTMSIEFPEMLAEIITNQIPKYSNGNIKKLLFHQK
# [7] = target: Glucocorticoid receptor (Homo sapiens) (UniProt P04150); assay: GR-EFC Redistribution (AID 451; calls by dose curve; further: potency means the concentration at half of the fitted maximal effect); details: CHO-K1 GR-EFC translocation, beta-gal luminescence, 2 h
# Procedure, shortened: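 CHO-K1 cells stably expressing nuclear-localized β-gal enzyme acceptor and GR fused C-terminally to the enzyme donor fragment; ligand-driven nuclear translocation restores β-gal by complementation. Compounds titrated up to 46 uM final, 2 h at 37 °C; luminescence read.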
# [8] = target: Mitogen-activated protein kinase 10 (Mus musculus) (UniProt Q61831); assay: JNK3 AlphaScreen Assay (AID 530; active means well fitted curve in either direction with a large enough effect, not every such curve was filed as active;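 further: kinase came from lysate of stimulated human HepG2 cells; signal reports phosphorylation of biotinylated GST-cJun 1-79 at Ser73 with 10 µM ATP; on the % scale 0 is the no-effect control and ±100 the full control effect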); details: JNK3 lysate, c-Jun phosphorylation; series mostly up to 57.1 µM
# Procedure, shortened: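 JNK3 came from HepG2 lysates pre-activated with IL-1beta and TNF-alpha and phosphorylated biotinylated GST-cJun (1-79) at 10 uM ATP, pH 7.6, room temperature. Compounds were titrated. AlphaScreen signal used anti-phospho-cJun (Ser73) antibody.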
# [9] = target: Cytochrome P450 3A4 (Homo sapiens) (UniProt P08684); assay: qHTS Assay for Inhibitors and Substrates of Cytochrome P450 3A4 (AID 884); details: recombinant CYP3A4, Luciferin-PPXE luminescence; series mostly up to 57.1 µM; further: potency means the concentration at half of the fitted maximal effect; nearly all actives have a fitted effect of over 50% in size
# Sequence of Cytochrome P450 3A4 (Homo sapiens) (P08684 whole entry, looked up): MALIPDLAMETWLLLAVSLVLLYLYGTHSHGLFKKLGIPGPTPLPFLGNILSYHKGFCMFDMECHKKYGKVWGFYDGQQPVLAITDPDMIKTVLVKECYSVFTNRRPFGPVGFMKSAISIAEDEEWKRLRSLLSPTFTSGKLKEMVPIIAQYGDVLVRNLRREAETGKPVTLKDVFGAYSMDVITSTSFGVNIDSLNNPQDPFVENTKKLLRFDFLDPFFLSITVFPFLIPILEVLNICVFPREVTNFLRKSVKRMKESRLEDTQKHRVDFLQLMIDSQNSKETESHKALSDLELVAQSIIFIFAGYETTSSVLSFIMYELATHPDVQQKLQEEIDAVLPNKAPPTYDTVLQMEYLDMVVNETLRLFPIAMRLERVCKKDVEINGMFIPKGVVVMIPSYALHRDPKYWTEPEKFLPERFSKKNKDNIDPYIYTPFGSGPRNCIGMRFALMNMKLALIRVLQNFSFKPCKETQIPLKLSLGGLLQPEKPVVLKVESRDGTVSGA
# Procedure, shortened: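 20 nM human CYP3A4 with 25 uM Luciferin-PPXE (at KM) in 200 mM KPO4, preincubated 10 min with compound; NADPH regeneration started a 60 min RT reaction. Luciferin detected by luminescence, normalized to 57 uM ketoconazole as full inhibition.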
# [10] = target: Cytochrome P450 3A4 (Homo sapiens) (UniProt P08684); assay: qHTS Assay for Activators of Cytochrome P450 3A4 (AID 885); details: recombinant CYP3A4, Luciferin-PPXE luminescence, 60 min; series mostly up to 57.1 µM; further: nearly all actives have a fitted effect of over 65% in size
# Procedure, shortened: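 20nM CYP3A4 + 25uM Luciferin-PPXE (=KM), 200mM KPO4; cpd 10 min RT; NADPH regen, 60 min RT; stop w/ detection buffer, 20 min; luminescence. Normalized to 57 uM ketoconazole.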
# [11] = target: Dual specificity protein kinase CLK4 (Homo sapiens) (UniProt Q9HAZ1); assay: qHTS Assay for Inhibitors of CDC-like Kinase 4 (ADP-Glo Assay) (AID 1771); details: recombinant CLK4, ADP-Glo luminescence; series mostly up to 80 µM; further: potency means the concentration at half of the fitted maximal effect; nearly all actives have a fitted effect of over 70% in size
# Sequence of Dual specificity protein kinase CLK4 (Homo sapiens) (Q9HAZ1 whole entry, looked up): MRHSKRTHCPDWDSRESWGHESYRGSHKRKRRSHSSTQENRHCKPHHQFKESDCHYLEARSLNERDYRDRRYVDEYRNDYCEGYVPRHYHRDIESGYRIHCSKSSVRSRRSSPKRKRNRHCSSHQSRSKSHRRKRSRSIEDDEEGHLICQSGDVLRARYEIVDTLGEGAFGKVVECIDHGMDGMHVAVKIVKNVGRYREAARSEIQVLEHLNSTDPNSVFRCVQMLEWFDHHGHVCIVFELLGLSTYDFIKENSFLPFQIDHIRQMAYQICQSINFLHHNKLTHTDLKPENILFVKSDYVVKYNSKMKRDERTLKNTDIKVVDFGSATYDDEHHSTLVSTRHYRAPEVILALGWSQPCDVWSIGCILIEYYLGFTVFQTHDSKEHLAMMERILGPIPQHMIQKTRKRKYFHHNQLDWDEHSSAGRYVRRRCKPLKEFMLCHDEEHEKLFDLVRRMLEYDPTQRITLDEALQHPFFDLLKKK
# Procedure, shortened: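 Kinase reaction: Clk4 at 25 nM, RS repeat peptide substrate at 100 uM, ATP at 1 uM, 1 hr, room temperature. Product ADP detected as luciferase signal via ADP-Glo.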
# [12] = target: Dual specificity protein kinase CLK4 (Homo sapiens) (UniProt Q9HAZ1); assay: qHTS Assay for Inhibitors of CDC-like Kinase 4 (ADP-FP Assay) (AID 1795); details: Transcreener ADP fluorescence polarization; series mostly up to 50 µM;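 further: recombinant human CLK4 phosphorylating RS repeat peptide at 1 µM ATP; on the % scale 0 is the no-effect control and ±100 the full control effect; nearly all actives have a fitted effect of over 60% in size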
# Procedure, shortened: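 Recombinant Clk4 (6.25 nM) phosphorylated 100 uM RS repeat peptide with 1 uM ATP in 25 mM Tris pH 7.5, 10 mM MgCl2, 0.5 mM EGTA, 2.5 mM DTT, 0.01% Triton X-100 for 1 h. ADP was detected by Transcreener ADP2 competitive fluorescence polarization after 30 min at room temperature.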
# [13] = target: Ubiquitin carboxyl-terminal hydrolase 1 (Homo sapiens) (UniProt O94782); assay: Inhibitors of USP1/UAF1: Pilot qHTS (AID 504865); details: purified USP1/UAF1, Ub-rhodamine cleavage fluorescence; series mostly up to 54.9 µM;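 further: rhodamine fluorescence freed from ubiquitin-rhodamine substrate followed over time; top concentration of the series differs between compounds; on the % scale 0 is the no-effect control and ±100 the full control effect; nearly all actives have a fitted effect of over 35% in size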
# Sequence of Ubiquitin carboxyl-terminal hydrolase 1 (Homo sapiens) (O94782 whole entry, looked up): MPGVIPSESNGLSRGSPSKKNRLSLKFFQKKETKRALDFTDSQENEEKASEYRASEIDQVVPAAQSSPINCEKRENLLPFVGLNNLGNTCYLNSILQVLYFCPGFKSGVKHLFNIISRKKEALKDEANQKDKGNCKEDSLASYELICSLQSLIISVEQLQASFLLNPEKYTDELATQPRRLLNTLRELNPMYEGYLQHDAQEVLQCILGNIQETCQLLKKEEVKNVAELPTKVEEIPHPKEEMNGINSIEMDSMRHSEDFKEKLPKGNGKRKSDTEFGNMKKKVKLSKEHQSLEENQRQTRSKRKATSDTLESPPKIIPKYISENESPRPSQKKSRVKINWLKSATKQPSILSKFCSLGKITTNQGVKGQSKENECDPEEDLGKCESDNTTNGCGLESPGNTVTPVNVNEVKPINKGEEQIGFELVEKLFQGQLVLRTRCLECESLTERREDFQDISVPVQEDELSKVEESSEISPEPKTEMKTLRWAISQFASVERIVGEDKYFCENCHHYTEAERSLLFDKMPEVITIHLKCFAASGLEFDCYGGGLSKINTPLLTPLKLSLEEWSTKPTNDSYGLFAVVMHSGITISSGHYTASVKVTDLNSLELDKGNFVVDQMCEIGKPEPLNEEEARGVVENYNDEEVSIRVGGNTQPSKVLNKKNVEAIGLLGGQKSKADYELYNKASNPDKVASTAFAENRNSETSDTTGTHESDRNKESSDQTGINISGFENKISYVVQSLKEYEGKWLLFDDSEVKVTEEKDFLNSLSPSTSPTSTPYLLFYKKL
# Procedure, shortened: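 USP1/UAF1 complex at 1 nM preincubated 15 min at room temperature with compound, then Ub-Rho substrate added at 150 nM final. Fluorescence (480/540 nm) read kinetically in 50 mM HEPES pH 7.8, 0.5 mM EDTA, 1 mM TCEP, 0.1 mg/ml BSA, 0.01% Tween-20.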
# [14] = Primary qHTS for small molecule stabilizers of the endoplasmic reticulum resident proteome: Secreted ER Calcium Modulated Protein (SERCaMP) assay (AID 1508630); details: SH-SY5Y GLuc-SERCaMP (Gaussia luciferase released on ER calcium loss) secretion, thapsigargin, luminescence; series mostly up to 38.4 µM; further: on the % scale 0 is the no-effect control and ±100 the full control effect
# Procedure, shortened: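 GLuc-SERCaMP-expressing SH-SY5Y cells, pretreated 16 h with compound, are challenged with thapsigargin to empty ER calcium stores; after 4 h, coelenterazine is added directly to the medium and luminescence is imaged.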
# [15] = target: 3',5'-cyclic-AMP phosphodiesterase 4B (Homo sapiens) (UniProt Q07343); assay: qHTS Assay for Inhibitors of PDE-IV (AID 607; active means well fitted activation curve with a large enough effect in the main read-out, with a control signal flat, not every such curve was filed as active; further: % of control where 0% means no effect); details: HEK293 ACTOne CNG channel cells, membrane potential fluorescence; series mostly up to 22.9 µM
# Sequence of 3',5'-cyclic-AMP phosphodiesterase 4B (Homo sapiens) (Q07343 whole entry, looked up): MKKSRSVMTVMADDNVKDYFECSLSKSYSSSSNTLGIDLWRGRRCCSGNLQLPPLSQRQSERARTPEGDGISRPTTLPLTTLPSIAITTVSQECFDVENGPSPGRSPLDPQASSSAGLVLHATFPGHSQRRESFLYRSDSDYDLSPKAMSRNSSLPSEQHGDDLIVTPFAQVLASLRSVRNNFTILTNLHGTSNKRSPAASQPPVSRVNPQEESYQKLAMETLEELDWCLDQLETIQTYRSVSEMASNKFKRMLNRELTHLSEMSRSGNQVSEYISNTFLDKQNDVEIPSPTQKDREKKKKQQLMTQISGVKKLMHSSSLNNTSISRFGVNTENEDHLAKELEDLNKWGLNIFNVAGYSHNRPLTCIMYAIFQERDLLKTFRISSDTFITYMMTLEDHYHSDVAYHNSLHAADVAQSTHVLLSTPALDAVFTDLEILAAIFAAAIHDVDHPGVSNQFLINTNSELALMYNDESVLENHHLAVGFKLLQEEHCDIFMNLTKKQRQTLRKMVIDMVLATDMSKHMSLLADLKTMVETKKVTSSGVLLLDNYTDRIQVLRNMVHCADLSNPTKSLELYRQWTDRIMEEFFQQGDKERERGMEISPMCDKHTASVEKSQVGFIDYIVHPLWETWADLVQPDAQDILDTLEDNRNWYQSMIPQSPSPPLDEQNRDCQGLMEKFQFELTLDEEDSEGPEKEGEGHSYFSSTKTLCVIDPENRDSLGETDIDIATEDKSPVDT
# Procedure, shortened: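 ACTOne HEK293 cells carry a modified cAMP-gated CNG channel and express endogenous PDE4; plated 1000 cells/well, compounds up to 22.9 uM final. Membrane-potential dye fluorescence (ex 535/em 590) was read; parental cells received 10 uM forskolin + 100 uM RO 20-1724.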
# [16] = target: Dual specificity protein kinase CLK4 (Homo sapiens) (UniProt Q9HAZ1); assay: qHTS Assay for Inhibitors of CDC-like Kinase 4 (Kinase-Glo Assay) (AID 1770); details: recombinant Clk4, Kinase-Glo ATP depletion luminescence; series mostly up to 66.7 µM; further: on the % scale 0 is the no-effect control and ±100 the full control effect; nearly all actives have a fitted effect of over 65% in size
# Procedure, shortened: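 25 nM Clk4 with 100 uM RS repeat peptide and 1 uM ATP (final) in Tris pH7.5, 10 mM MgCl2, 4.5 h at room temperature. Remaining ATP measured by Kinase-Glo luciferase luminescence.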
# [17] = target: Cytochrome P450 2C19 (Homo sapiens) (UniProt P33261); assay: qHTS Assay for Inhibitors and Substrates of Cytochrome P450 2C19 (AID 899); details: recombinant CYP2C19, luciferin-H EGE luminescence; series mostly up to 57.1 µM; further: potency means the concentration at half of the fitted maximal effect; nearly all actives have a fitted effect of over 60% in size
# Sequence of Cytochrome P450 2C19 (Homo sapiens) (P33261 whole entry, looked up): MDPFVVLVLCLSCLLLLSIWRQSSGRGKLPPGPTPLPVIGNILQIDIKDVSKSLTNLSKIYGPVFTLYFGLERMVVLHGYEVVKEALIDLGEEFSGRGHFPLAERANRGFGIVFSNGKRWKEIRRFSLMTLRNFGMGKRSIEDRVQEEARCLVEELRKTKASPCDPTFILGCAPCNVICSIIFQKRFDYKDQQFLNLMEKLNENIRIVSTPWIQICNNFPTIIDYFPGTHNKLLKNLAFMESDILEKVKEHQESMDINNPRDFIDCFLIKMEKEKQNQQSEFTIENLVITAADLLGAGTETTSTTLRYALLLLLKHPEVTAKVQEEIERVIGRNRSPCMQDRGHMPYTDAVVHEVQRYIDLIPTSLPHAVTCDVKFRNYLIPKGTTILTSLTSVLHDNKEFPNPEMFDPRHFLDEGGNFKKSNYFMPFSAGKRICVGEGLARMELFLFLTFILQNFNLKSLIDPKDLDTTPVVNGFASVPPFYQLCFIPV
# Procedure, shortened: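 NADPH-dependent conversion of Luciferin-H EGE (10uM, at KM) by 5nM enzyme in 50mM KPO4, 60 min at 37C following 10 min compound preincubation. Stopped with luciferin detection buffer; luminescence read after 20 min.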
SMILES,Potency [1] [µM],"activity change, negative = inhibition [2] [%]",Potency [3],"activity change, negative = inhibition [4] [%]","activity, negative = inhibition [5] [%]",Potency [6] [µM],Potency [7] [µM],Potency [8],Potency [9],Potency [10],Potency [11],Potency [12],Potency [13],outcome [14],Potency [15],Potency [16],Potency [17]
COc1cccc(-c2nccc(NCc3cnc(C)cn3)n2)c1,> 11.4,2.41,0.501 µM (active),-1.09,13.7,> 46,> 46,inactive,6.31 µM (active),inactive,28.2 µM (active),inactive,inactive,inactive,–,–,–
CCNc1ncc2nc(-c3cccc(C#N)c3)c(=O)n(Cc3cccc(OC)c3)c2n1,–,-6.16,–,-14.9,-8.97,> 9.22,> 46,inactive,–,–,–,–,inactive,inactive,inactive,inactive,–
Fc1ccc(Nc2ccnc(-c3ccc4c(c3)OCO4)n2)cc1,> 11.4,8.72,0.631 µM (active),-0.562,-6.41,> 46,> 46,inactive,2 µM (active),inactive,31.6 µM (active),inactive,–,inactive,–,–,2 µM (active)
CN(Cc1ccco1)c1ncncc1-c1ccccc1C(F)(F)F,–,13.8,12.6 µM (active),–,-2.15,> 46,> 46,inactive,1.26 µM (active),inactive,–,–,inactive,inactive,–,inactive,3.98 µM (active)
Cc1ccccc1-c1nccc(NCc2cccnc2)n1,> 11.4,13,0.2 µM (active),3.23,-15.6,> 46,> 46,inactive,3.98 µM (active),inactive,28.2 µM (active),inactive,inactive,inactive,inactive,–,5.01 µM (active)
N#Cc1cccc(-c2nc(NCc3cccnc3)c3ccccc3n2)c1,–,-20.1,0.251 µM (active),28.2,-21.4,> 46,> 46,inactive,5.01 µM (active),inactive,–,–,inactive,inactive,–,inactive,–
